Results filed as inconclusive are left out. Active and inactive are the calls of the source. Unless noted, the call rests on the fitted dose curve; in most records, active means well fitted curve in the direction sought with a large enough effect; inconclusive means small, poorly fitted or top-dose-only effect, or another doubt; inactive means no such curve, though single readings can be large; an effect the other way counts as inactive or inconclusive.
Experiments:
[1] = Confirmation and Secondary Assay for Modulators of Hemoglobin Beta Chain Splicing at IVS2 654 locus (AID 910);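 further: HeLa cells stably carrying EGFP split by mutant beta-globin IVS2-654 intron; per-well total GFP intensity by laser scanning cytometry after 2-day treatment; % of control where 0% means no effect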
How it was run: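 Readout: per-well total peak green fluorescence (488 nm ex, 500–520 nm em) from objects 5–250 µm, reflecting correct splicing of an EGFP-654 reporter. Compounds were applied for 2 days at 37 °C to overnight-plated HeLa EGFP-654 cells; controls were DMSO and 500 nM IVS2-654 PNA.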

[2] = Confirmation and Secondary Assay for Modulators of Hemoglobin Beta Chain Splicing at IVS2 705 locus (AID 930);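 further: HeLa cells stably expressing the EGFP-705 splicing reporter; GFP fluorescence per well restored by corrected splicing of the IVS2-705 intron in EGFP; % of control where 0% means no effect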
How it was run: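 Assay measures total GFP intensity per well in HeLa EGFP-705 cells after 2 days with compound; mis-splicing normally truncates EGFP, so fluorescence indicates corrected splicing.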

[3] = qHTS Assay for Lipid Storage Modulators (AID 1519; calls by dose curve; on activity change, negative = inhibition: on the % scale 0 is the no-effect control and ±100 the full control effect); conditions: Drosophila S3 cells, BODIPY lipid droplet/cell ratio, laser cytometry, cells loaded with oleic acid
How it was run: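 Cells seeded at 5,000 per well were treated with compounds over a concentration series and loaded with oleic acid (400 uM, as added). Lipid droplet fluorescence (488 nm excitation, 500-530 nm channel) was read by laser-scanning cytometry and normalized to 20 uM Triacsin C.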

[4] = biological target: ATP-dependent 6-phosphofructokinase (Trypanosoma brucei brucei) (UniProt O15648); experiment: qHTS Assay to Find Inhibitors of T. brucei phosphofructokinase: hit validation (AID 492961);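 further: luminescence reports ADP formed as PFK phosphorylates fructose-6-phosphate with ATP; on the % scale 0 is the no-effect control and ±100 the full control effect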
Chain of ATP-dependent 6-phosphofructokinase (Trypanosoma brucei brucei) (O15648 whole entry, looked up): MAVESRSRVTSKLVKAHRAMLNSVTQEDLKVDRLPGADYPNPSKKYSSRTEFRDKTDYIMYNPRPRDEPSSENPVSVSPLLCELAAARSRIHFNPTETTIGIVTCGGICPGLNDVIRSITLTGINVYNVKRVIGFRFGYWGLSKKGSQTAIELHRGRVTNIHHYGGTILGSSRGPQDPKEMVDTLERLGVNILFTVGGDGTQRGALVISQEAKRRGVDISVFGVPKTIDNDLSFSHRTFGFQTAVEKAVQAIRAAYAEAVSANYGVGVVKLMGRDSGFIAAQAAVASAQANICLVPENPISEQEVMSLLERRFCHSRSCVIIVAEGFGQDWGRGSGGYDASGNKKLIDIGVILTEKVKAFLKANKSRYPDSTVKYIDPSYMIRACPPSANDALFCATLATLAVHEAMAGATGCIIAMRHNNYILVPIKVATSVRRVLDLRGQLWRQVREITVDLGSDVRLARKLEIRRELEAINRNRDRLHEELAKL
How it was run: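 Measures ADP output of PFK (1.25 nM) at 0.1 mM ATP, 0.5 mM F6P, pH 8.0 TEA buffer with 5 mM MgCl2. No-enzyme wells define full inhibition; uninhibited enzyme wells define zero.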

[5] = biological target: Luciferin 4-monooxygenase (Photinus pyralis) (UniProt P08659); experiment: Biochemical firefly luciferase enzyme assay for NPC (AID 624030);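 further: purified P. pyralis luciferase at 10 nM with luciferin and ATP substrate; 0% = DMSO and -100% = full luciferase inhibition by PTC124 control; nearly all actives have a fitted effect of over 70% in size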
Chain of Luciferin 4-monooxygenase (Photinus pyralis) (P08659 whole entry, looked up): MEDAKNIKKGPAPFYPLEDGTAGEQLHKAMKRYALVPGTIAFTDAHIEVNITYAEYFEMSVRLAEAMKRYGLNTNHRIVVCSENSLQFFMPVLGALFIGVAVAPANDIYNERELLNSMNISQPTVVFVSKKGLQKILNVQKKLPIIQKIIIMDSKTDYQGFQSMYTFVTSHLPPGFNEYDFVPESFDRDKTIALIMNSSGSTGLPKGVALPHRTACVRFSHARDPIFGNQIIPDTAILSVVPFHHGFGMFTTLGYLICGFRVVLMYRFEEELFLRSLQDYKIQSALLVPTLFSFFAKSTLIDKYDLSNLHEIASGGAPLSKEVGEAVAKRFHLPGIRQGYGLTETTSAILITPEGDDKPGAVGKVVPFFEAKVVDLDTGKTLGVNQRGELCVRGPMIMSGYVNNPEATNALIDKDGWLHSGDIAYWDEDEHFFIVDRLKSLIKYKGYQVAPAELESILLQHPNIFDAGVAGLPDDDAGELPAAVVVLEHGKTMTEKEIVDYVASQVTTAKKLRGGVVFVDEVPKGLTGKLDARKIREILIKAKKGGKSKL
How it was run: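 Direct inhibition of firefly luciferase enzyme (10 nM final, 50 mM Tris Acetate) assessed by luminescence within 5 minutes. Percent activity scaled between DMSO and PTC124 positive control, with concentration-effect curves classified by fit quality and response.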

[6] = S16 Schwann cell viability assay (CellTiter-Glo assay) (AID 624031);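 further: native untransfected S16 rat Schwann cells; cellular ATP luminescence as a viability measure; plate controls were DMSO-treated cells for no effect and cell-free wells for full effect; nearly all actives have a fitted effect of over 70% in size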
How it was run: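 Concentration-effect curves come from CellTiter-Glo luminescence of S16 rat Schwann cells after 24 h compound exposure. Each reading was normalized to DMSO wells (0%) and wells without cells, and curves were ranked by r2 and response magnitude.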

[7] = S16 Schwann cell PMP22 intronic element firefly luciferase assay (AID 624032);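 further: plate controls were DMSO for no effect and PTC124 positive control mean for full effect; nearly all actives have a fitted effect of over 30% in size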
How it was run: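 Luciferase reporter of PMP22 intronic-element expression in stably transfected S16 rat Schwann cells, read by ONE-Glo luminescence after 24 h compound exposure at 37 C. Activity scaled between DMSO (0%) and positive-control PTC124; concentration-effect curves quality-classified.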

[8] = S16 Schwann cell PMP22 intronic element beta-lactamase assay (AID 624044; calls by dose curve;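 further: 0% = DMSO and -100% = potassium clavulanate positive control; nearly all actives have a fitted effect of over 15% in size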)
How it was run: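 Rat S16 Schwann cells with beta-Lac driven by a PMP22 intronic element, compound-treated 24 h at 37 °C. LiveBLAzer FRET B/G read: 460 nm normalized to potassium clavulanate vs DMSO; 535 nm FRET as viability; concentration-effect curves classified.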

[9] = qHTS profiling for inhibitors of Plasmodium falciparum proliferation (AID 504749);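 further: 0% = DMSO vehicle and full inhibition = artemisinin control; nearly all actives have a fitted effect of over 60% in size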; conditions: P. falciparum in erythrocytes, SYBR Green DNA, 72 h, at 28.7 µM (top of the series)
How it was run: (§1)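 Three-day growth assay of blood-stage parasites in erythrocytes (0.3% parasitemia, 2.5% hematocrit) at 37 C, 5% CO2, quantified by SYBR Green DNA staining after overnight detergent lysis.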

3D7 = experiment: as above; conditions: P. falciparum in erythrocytes, SYBR Green DNA, 72 h; series mostly up to 12.8 µM
How it was run: as §1

AA1029 = experiment: as above; conditions: P. falciparum in erythrocytes, SYBR Green DNA, 72 h; series mostly up to 12.8 µM
How it was run: as §1

AS120 = experiment: as above; conditions: P. falciparum in erythrocytes, SYBR Green DNA, 72 h; series mostly up to 12.8 µM
How it was run: as §1

ATS189 = experiment: as above; conditions: P. falciparum in erythrocytes, SYBR Green DNA, 72 h; series mostly up to 12.8 µM
How it was run: as §1

ATS95 = experiment: as above; conditions: P. falciparum in erythrocytes, SYBR Green DNA, 72 h; series mostly up to 12.8 µM
How it was run: as §1

C2A = experiment: as above; conditions: P. falciparum in erythrocytes, SYBR Green DNA, 72 h; series mostly up to 12.8 µM
How it was run: as §1

CP185 = experiment: as above; conditions: P. falciparum in erythrocytes, SYBR Green DNA, 72 h; series mostly up to 12.8 µM
How it was run: as §1

CP191 = experiment: as above; conditions: P. falciparum in erythrocytes, SYBR Green DNA, 72 h; series mostly up to 12.8 µM
How it was run: as §1

CP192 = experiment: as above; conditions: P. falciparum in erythrocytes, SYBR Green DNA, 72 h; series mostly up to 12.8 µM
How it was run: as §1

CP194 = experiment: as above; conditions: P. falciparum in erythrocytes, SYBR Green DNA, 72 h; series mostly up to 12.8 µM
How it was run: as §1

CP201 = experiment: as above; conditions: P. falciparum in erythrocytes, SYBR Green DNA, 72 h; series mostly up to 12.8 µM
How it was run: as §1

CP203 = experiment: as above; conditions: P. falciparum in erythrocytes, SYBR Green DNA, 72 h; series mostly up to 12.8 µM
How it was run: as §1

CP211 = experiment: as above; conditions: P. falciparum in erythrocytes, SYBR Green DNA, 72 h; series mostly up to 12.8 µM
How it was run: as §1

CP215 = experiment: as above; conditions: P. falciparum in erythrocytes, SYBR Green DNA, 72 h; series mostly up to 12.8 µM
How it was run: as §1

CP217 = experiment: as above; conditions: P. falciparum in erythrocytes, SYBR Green DNA, 72 h; series mostly up to 12.8 µM
How it was run: as §1

CP237 = experiment: as above; conditions: P. falciparum in erythrocytes, SYBR Green DNA, 72 h; series mostly up to 12.8 µM
How it was run: as §1

CP238 = experiment: as above; conditions: P. falciparum in erythrocytes, SYBR Green DNA, 72 h; series mostly up to 12.8 µM
How it was run: as §1

CP250 = experiment: as above; conditions: P. falciparum in erythrocytes, SYBR Green DNA, 72 h; series mostly up to 12.8 µM
How it was run: as §1

CP252 = experiment: as above; conditions: P. falciparum in erythrocytes, SYBR Green DNA, 72 h; series mostly up to 12.8 µM
How it was run: as §1

CP256 = experiment: as above; conditions: P. falciparum in erythrocytes, SYBR Green DNA, 72 h; series mostly up to 12.8 µM
How it was run: as §1

CP260 = experiment: as above; conditions: P. falciparum in erythrocytes, SYBR Green DNA, 72 h; series mostly up to 12.8 µM
How it was run: as §1

CP262 = experiment: as above; conditions: P. falciparum in erythrocytes, SYBR Green DNA, 72 h; series mostly up to 12.8 µM
How it was run: as §1

CC(=O)[C@]1(O)CCC2C3C=C(Cl)C4=CC(=O)C5CC5[C@@]4(C)C3CC[C@]21C (some centres undefined)
inactive: Potency [1] | Potency [2] | activity change, negative = inhibition ([3]; at 57.5 µM (top of the series)) 8.7% | outcome [4] | Potency [5] | outcome [6] | Potency [7] | Potency [8] | activity, negative = inhibition ([9]; parasite line A) 6.27% | activity, negative = inhibition ([9]; parasite line B) 5.21% | Potency (3D7) | Potency (AA1029) | Potency (AS120) | Potency (ATS189) | Potency (ATS95) | Potency (C2A) | Potency (CP185) | Potency (CP191) | Potency (CP192) | Potency (CP194) | Potency (CP201) | Potency (CP203) | Potency (CP211) | Potency (CP215) | Potency (CP217) | Potency (CP237) | Potency (CP238) | Potency (CP250) | Potency (CP252) | Potency (CP256) | Potency (CP260) | Potency (CP262)
4.22%: max response ([3]; measured here: cell count channel max response)
14.3%: max response ([3]; measured here: lipid channel max response)

From PubChem BioAssay (NCATS)
